Lassa entry inh: Lassa virus entry inhibition. Potency, µM (doses to about 37.9 µM), for the others: at the highest dose activity change, negative = inhibition, actives largely listed as inhibitors. 300,000 tested, 1.2% active. Lassa virus pseudotype entry inhibition, cell reporter; calls by dose curve; tested in HEK293 cells; note: potency is the fitted concentration of half-maximal effect; nearly all actives have a fitted effect of over 50% in size
FMDV inh: antivirals against foot and mouth disease virus. FMDV antiviral cell-based qHTS. Potency, µM (series often up to 57.9 µM), without a hit: at the top dose activity change, negative = inhibition, most hits filed as inhibitors. 410,000 tested, 1.2% active; calls by dose curve; tested in HEK293T cells; note: read-out not given here; potency is the fitted concentration of half-maximal effect; nearly all actives have a fitted effect of over 45% in size
HCMV antiviral: human cytomegalovirus inhibition; HFF cells, HCMV-luciferase reporter, 72 h; stronger effect = lower value; 410,000 tested, 4.5% active; activity change, negative = inhibition, % at 57.5 µM; in the data active = activity change below about -60%; inconclusive = no clear call, values can overlap the other calls; inactive = above about -39%
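Inhibition of viral replication was scored as loss of reporter luminescence in HFFs infected with HCMV-luciferase (MOI 1 PFU/cell) for 72 h; compounds tested at 2 doses, normalized to buffer and Salinomycin controls.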
Marburg entry inh: blocks Marburg virus binding to or entry into cells; Marburg virus pseudotyped entry inhibition, cell reporter; Potency, µM (doses to about 37.8 µM), without a hit: at the top dose activity change, negative = inhibition, usual class: inhibitors; 300,000 tested, 1.8% active; AID 540276; calls by dose curve; tested in HEK293 cells; note: potency is the fitted concentration of half-maximal effect
VACV Venus inh: inhibitors of vaccinia virus (Venus reporter); Vaccinia virus Venus reporter expression, fluorescence; Potency, µM (titrated, usually from 36.5 µM), for inactives: at the highest dose activity change, negative = inhibition, hits mostly inhibitors; 330,000 tested, 0.46% active; AID 720580; calls by dose curve; tested in A549 cells; note: potency is the fitted concentration of half-maximal effect; nearly all actives have a fitted effect of over 30% in size
Vaccinia mCherry: vaccinia inhibition (mCherry reporter). Vaccinia virus mCherry reporter infection, fluorescence. Potency, µM (doses to about 36.5 µM), for the others: at the highest dose activity change, negative = inhibition, usual class: inhibitors. 310,000 tested, 0.63% active. AID 720579; calls by dose curve; tested in A549 cells; note: potency is the fitted concentration of half-maximal effect; nearly all actives have a fitted effect of over 35% in size
* hit, by the source's call; i = inactive; ? = inconclusive; . = no result shown; ! = not active in a repeat; [ ] = remark or other dose. Compounds with a hit are over-represented: about 6.5% of the library has one in this group of screens. % is set by controls: 0 for no effect and ±100 for the full control effect.

SMILES	Lassa entry inh	FMDV inh	HCMV antiviral	Marburg entry inh	VACV Venus inh	Vaccinia mCherry
CCOc1ccc(-n2c(C)c3c(C)nnc(C)c3c2C)cc1	.	?	-62.2*	.	?	?
Cc1nc2sccn2c1CN1CCOc2ccc(CN3C[C@@H](C)O[C@@H](C)C3)cc2C1	.	?	.	.	-26.3%	-26.6%
CC1Cc2ccccc2N1C(=O)CN1CCC(n2nnc3cc(C(F)(F)F)ccc32)CC1 (stereo not given)	-29.6%	20µM*	-39.1	?	?	-27.7%
COc1ccc(C(=O)N(Cc2ccccc2)Cc2ccc(OC)c(COc3ccc(NC(C)=O)cc3)c2)cc1	.	.	.	.	?	-11.3%
CCc1nc2ccccc2n2c(-c3ccccc3)c3c(=O)n(C)c(=O)n(C)c3c12	-4.0%[46.1 µM]	0.0%	13.2	-1.6%[46.1 µM]	-10.9%	-13.2%
O=C(NNc1c2ccccc2nc2ccccc12)c1cccc(O)c1	-9.0%	0.0%	-60.8*	?	?	?
O=C(CSc1nc(-c2ccccc2)[nH]c1-c1ccccc1)Nc1ccc2c(c1)OCO2	?	?	-108.7*	?	-19.2%	-25.5%
Oc1ccc(CNc2ccccc2F)c2cccnc12	?	-20.9%	-89.2*	?	10µM*	10µM*
Cc1ccc(NC(=O)c2oc3ccccc3c2NC(=O)C2CCCCC2)cc1	-0.8%[46.1 µM]	0.0%	-11.4	7.2%[46.1 µM]	-5.8%	-10.0%
Cc1ccc(-c2nc3c4ccccc4n(CC(=O)NCc4ccc(F)cc4)c(=O)n3n2)cc1	10.6%[46.1 µM]	20.2%	-10.5	.	1.0%	-1.1%
Cc1ccc(C(=O)N[C@@H](C)CN2C3=NC[C@H](Cc4ccccc4)N3C[C@H]2Cc2ccc(O)cc2)cc1Br	.	-24.5%	.	.	12.6µM*	?
CC(=O)N1CCc2cc(NC(=O)C3(C)CCN3Cc3ccc(C(C)C)cc3)ccc21 (stereo not given)	.	?	-1.8	.	-15.8%	-19.6%
COC(=O)c1ccc(/C=C2/SC(=S)N(CCCC(=O)Nc3ccccn3)C2=O)cc1	-15.5%	-3.5%	-84.7*	?	-7.8%	i
CNc1cccnc1C=NNC(N)=S	0.631µM*	1.7%	-98.7*	1.26µM*	?	?
CCCC(=O)Nc1ccc(C=C(C(C)=O)C(C)=O)cc1	18.1%	22.4µM*	43.8	-10.7%	-19.8%	-20.9%
COc1cccc(/C=C2\SC(=S)N(CCCC(=O)Nc3cc(C)on3)C2=O)c1	-14.6%[46.1 µM]	13.8%	47.5	-3.0%[46.1 µM]	-5.0%	-14.6%
C=CCn1c(C2CCCCC2)n[nH]c1=S	-1.6%	?	-96.8*	4.4%	-1.1%	i
CC(C)NC(=O)Cn1c(=O)nc(-c2ccccc2)c2ccccc21	-5.1%[46.1 µM]	6.3%	49.2	.	-21.9%	?
CCOc1ccccc1CNC(=O)CSc1n[nH]c(-c2ccccc2)n1	?	?	-15.7	.	-12.8%	-14.6%
CCO[C@@H](Cc1ccc(OCCc2ccc(OS(C)(=O)=O)cc2)cc1)C(=O)O	.	.	3.0	.	.	.
COc1ccc(F)cc1S(=O)(=O)NCC(c1ccco1)S(=O)(=O)c1ccc(F)cc1 (stereo not given)	0.4%[46.1 µM]	54.0%	-27.5	.	-16.2%	i
Cc1nc(/N=C(\N)NC(=O)c2ccccc2)nc2ccccc12	0.9%	39.9%	40.7	?	-4.1%	i
COc1ccc(Nc2cc(C)c3cc(NC(=O)COc4cccc(C)c4)ccc3n2)cc1	?	35.5µM*	-39.2	.	?	?
C#CCOCCOCCOCCNc1nc(N2CCN(C(=O)CCCCCCCCCCNC(=O)Cn3cc(C[C@@H](C)O)nn3)CC2)nc(N2CCN(C(=O)CCCCCCCCCCNC(=O)[C@H](CCCCN)n3cc(C[C@@H](C)CC)nn3)CC2)n1	.	?	.	.	10µM*	?
Oc1ccc(Nc2ncnc3scc(-c4ccccc4)c23)cc1	?	?	-63.9*	?	-29.1%	-0.1%
SMILES	Lassa entry inh	FMDV inh	HCMV antiviral	Marburg entry inh	VACV Venus inh	Vaccinia mCherry
O=C(N/N=C/c1cccnc1)C1CC1(c1ccccc1)c1ccccc1 (stereo not given)	-4.9%	-19.1%	-67.1*	?	-11.5%	i
C=C(c1ccc2cc(OC)ccc2c1)[C@H](C#N)C1CCCC1	.	.	-21.8	.	.	.
O=C(NC1CCN(Cc2ccccc2)CC1)c1ccccc1	.	-16.3%	-8.5	.	.	.
O=c1c(CCc2ccccc2)nc2cnc(Nc3ccccc3)nc2n1Cc1cccs1	.	13.0%	.	.	.	.
Cc1cc2nc(C)c(-c3nc4ccccc4[nH]3)nc2cc1C	.	.	20.3	.	.	.
Cc1ccc(F)cc1CNC(=O)c1cc(COc2ccc3ncccc3c2)on1	?	25.1µM*	-95.7*	?	-6.7%	?
COc1ccccc1OCC(=O)NCC(c1cccs1)N1CCOCC1 (stereo not given)	-0.7%	-17.2%	12.7	26.7%	-6.0%	-14.0%
NC1C(N)C(N)C1N (stereo not given)	.	.	.	.	-11.6%	-6.3%
Cc1ccc(C)c(Cn2c3ccccc3c3cnn(CC(=O)NCCCc4ccccc4)c(=O)c32)c1	3.1%[46.1 µM]	9.3%	-2.8	?	-16.3%	-13.1%
COc1ccc(N/C=C2\CCc3ccccc3C2=O)cc1	.	25.1µM*	-18.2	.	.	.
Cc1ccc(NC(=O)c2ccc(N3CCOCC3)c([N+](=O)[O-])c2)cc1S(=O)(=O)N1CCOCC1	-1.6%	12.6µM*	-97.9*	?	-22.9%	-11.5%
C[C@@]1(c2ccco2)NC(=O)NC1=O	.	.	.	9.6%	.	.
NC(=O)c1sc2nc3c(c(-c4ccc(Cl)cc4)c2c1N)CCCC3	-20.6%	-13.8%	-61.2*	?	?	?
CCCOc1ccccc1NC(=O)Nc1ccccc1Cl	14.3%[46.1 µM]	-0.6%	?	?	-11.4%	-2.8%
CCc1ccc(CNC(=O)CSCc2cnn(-c3ccccc3)c2-n2cccc2)cc1	?	-20.1%	-5.5	-7.6%[46.1 µM]	7.6%	6.9%
NC(=S)N/N=C1/CCSc2ccc3ccccc3c21	-11.9%	?	?	?	?	14.1µM*
COC(=O)c1c(-c2ccc3ccccc3c2)csc1NC(=O)Cc1ccc(OC)c(OC)c1	?	10µM*	-83.2*	?	?	.
COc1ccc(/C=C2/SC(=O)N(CCC(=O)Nc3ccccc3)C2=O)cc1OC	.	-26.6%	-63.5*	-0.7%	.	.
Cc1nc(NCCc2ccccc2)c2oc3ccccc3c2n1	0.4%	?	-80.7*	?	.	.
